Compound activity deposited in PubChem BioAssay by National Center for Advancing Translational Sciences (NCATS).
A selection: hits, their analogues and other compounds. The true share with any hit is near 2.8%.
KDM5B inhibitor: Primary screen for KDM5B Histone Demethylases FDH-coupled qHTS; Lysine-specific demethylase 5B (Homo sapiens), Q9UGL1; KDM5B demethylase, FDH-coupled NADH fluorescence (FDH is formaldehyde dehydrogenase); Potency, µM (doses to about 57.7 µM), actives largely listed as inhibitors; actives 2.6% (n = 220,000); further: nearly all actives have a fitted effect of over 70% in size
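Measured: NADH fluorescence change, 30 min, RT. System: KDM5BΔAP 200 nM final, H3K4me3 peptide, α-KG, Fe(II), ascorbate, NAD⁺ plus FDH, pH 7.5 HEPES. Compounds: titrated, 10 min pre-incubation with enzyme.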
SNCA expr inh: Primary qHTS assay for inhibitors of alpha-synuclein gene (SNCA) expression | Potency, µM (top dose mostly 57.2 µM), actives largely listed as inhibitors | actives 0.17% (n = 140,000) | HEK-293 SNCA-luciferase knock-in, luminescence, 24 h; further: nearly all actives have a fitted effect of over 45% in size
IP6K1 inh: Primary qHTS assay for small molecule inhibitors of Inositol hexaphosphate kinase 1 (IP6K1); Inositol hexakisphosphate kinase 1 (Homo sapiens), Q92551; IP6K1 kinase, ADP-Glo luminescence, 2 h; hits give low values; activity change, % (series mostly up to about 58 µM); actives 0.81% (n = 140,000); in the data active means activity change below about -25%
Target sequence (Q92551 whole entry, looked up): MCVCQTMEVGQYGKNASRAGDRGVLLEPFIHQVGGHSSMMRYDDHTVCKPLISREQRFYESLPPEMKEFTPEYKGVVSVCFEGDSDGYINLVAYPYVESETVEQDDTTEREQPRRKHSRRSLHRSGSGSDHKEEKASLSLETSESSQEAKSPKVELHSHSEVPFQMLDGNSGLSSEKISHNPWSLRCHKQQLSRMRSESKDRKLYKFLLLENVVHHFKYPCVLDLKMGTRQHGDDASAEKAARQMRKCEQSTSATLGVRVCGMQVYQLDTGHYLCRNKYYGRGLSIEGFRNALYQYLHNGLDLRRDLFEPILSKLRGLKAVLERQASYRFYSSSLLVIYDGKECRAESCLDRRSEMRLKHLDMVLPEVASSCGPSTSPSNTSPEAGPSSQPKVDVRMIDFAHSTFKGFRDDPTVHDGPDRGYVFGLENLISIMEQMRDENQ
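ADP-Glo luminescence measures ADP made by human IP6K1 during a 2 h RT reaction with ATP/IP6 (mix at 1.3 mM/130 uM); top library doses 57.5 and 19.1 uM final.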
HEK293 viab: GF-AFC viability counterscreen for inhibitors of alpha-synuclein gene (SNCA) expression | HEK-293-SNCA-luc viability, GF-AFC fluorescence, 24 h | Potency, µM (doses to about 57.1 µM), most hits filed as cytotoxic | AID 1671193, 2021 | actives 0.12% (n = 150,000); further: nearly all actives have a fitted effect of over 30% in size
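HEK-293-SNCA-luc cells (1500/well) plated 24 h, then exposed 24 h to a dilution series; GF-AFC added 30 min at 37C, fluorescence 405/540 nm; normalised to medium-only and DMSO wells, Hill fit.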
A number is an active result; 0 = inactive; ? = inconclusive; - = no result given; ! = not confirmed by another sample; [ ] = remark or other dose. Unless noted, the call rests on the fitted dose curve; in most records, active means well fitted curve in the direction sought with a large enough effect; inconclusive means small, poorly fitted or top-dose-only effect, or another doubt; inactive means no such curve, though single readings can be large; an effect the other way counts as inactive or inconclusive.

SMILES	KDM5B inhibitor	SNCA expr inh	IP6K1 inh	HEK293 viab
Cc1ccc(F)c(NC(=O)c2cc3c(N4CCSCC4)nc(C)cn3n2)c1	32µM	0	0	0
CN1C[C@H](C(=O)N2CCN(c3ccccn3)CC2)C[C@H]1c1cccc(C(F)(F)F)c1	40µM	0	0	0
c1cnc2nc(-c3c[nH]c4ccccc34)[nH]c2c1	35µM!	0	0	0
CC(C)C[C@@H]1N[C@H](C(=O)O)Cc2cn(CC3CCC3)c3cccc1c23	32µM	0	0	0
COCCCn1c(C)cc(C(=O)N2CC(COC)C3(CCNCC3)C2)c1C (stereo unspecified)	31.6µM	0	0	0
CC(C)NC(=O)CC[C@@H]1CNC(=O)[C@@H]2C[C@H](NCc3ccccc3)CN12	?	0	0	0
CCOC(=O)[C@@H]1CN(C(=O)OCC(C)(C)C)[C@H]2c3ccc(OC)cc3O[C@@H]12	-	-	0	-
O=C(CCCc1c[nH]c2ccccc12)N1CCN2CCS(=O)(=O)N(C3CC3)C(=O)C2C1 (stereo unspecified)	0	0	0	0
O=C1NC2(CCN(Cc3ccc(OC(F)(F)F)cc3)C2)COc2ccccc21 (stereo unspecified)	22µM	0	0	0
Cc1nc(NC2CCCC2)ncc1C(=O)O	?	0	0	0
COc1ccc(OCc2nc(C3CN(C(=O)c4cccn4C)C3)no2)cc1	0	0	0	0
C=CCNC(=O)N[C@H]1CO[C@H]2[C@@H]1OC[C@@H]2Nc1nccc(-c2cccc(F)c2)n1	40µM	0	0	0
COc1ccc2[nH]c3c(c2c1)CCNC31CCN(C(=O)C2CCOCC2)CC1	22µM	0	0	0[12.5 µM]
O=C(NCc1nnc2ccc(-c3ccc(Cl)cc3)nn12)c1cccc(Br)c1	28µM	0	0	0
CC(C)n1nc(OC(C)(C)C(=O)NCCc2ccccn2)c2cc(CN3CCOCC3)ccc21	28.2µM	0	0	0
CC(C)n1nc(OC(C)(C)C(=O)Nc2cccnc2)c2cc(CN3CCOCC3)ccc21	?	0	0	0
COc1ccccc1-c1[nH]nc2ncc(-c3cccnc3OC)nc12	0	0	0	0
Cn1nccc1CN1CCC2(COc3ccccc3C(=O)N2)C1 (stereo unspecified)	?	0	0	0
COc1ccc(OC)c(NC(=O)c2c(C)oc3ccn(Cc4cccc(F)c4)c(=O)c23)c1	25µM	0	0	0
COCCC(=O)NC(C)C(=O)N1CCN(c2ccccn2)CC1 (stereo unspecified)	25µM	0	0	0
O=C(NC1CCN(c2nc3ncccc3o2)CC1)c1ccccc1	35µM	0	0	0
Cc1ccccc1CN1Cc2nc(-c3ccc4c(c3)OCO4)ccc2OCC1=O	35µM	0	0	?
C[C@H](C(=O)N1CCCC1)[C@@H]1CC[C@@]2(C)Cc3sc(-c4ccsc4)nc3[C@@H](C)[C@@H]2[C@H]1O	?	5.6µM	0	0
O=C(N1CCCC1)N1CCN(C2CCNCC2)C(=O)C1	50µM	0	0	0
CC(=O)N1CCC(c2nnc3n2C(C(=O)NCC2CCCCC2)CC3)CC1 (stereo unspecified)	-	0	0	0
SMILES	KDM5B inhibitor	SNCA expr inh	IP6K1 inh	HEK293 viab
COc1ccnc(-c2nnc3ccc(N4CCc5ccccc5CC4)nn23)c1	32µM	0	0	0
CC(C)CC(=O)NC1CCCc2c1[nH]c1ccc(Cl)cc21 (stereo unspecified)	0	0	0	0
O=C(Cn1nc2c(cc1=O)CCCC2)Nc1nnc(C2CCC2)s1	0	0	0	0
Cc1cc(-c2nccc3c(=O)cc(N(C)c4ccccc4)oc23)ccn1	?	0	0	0
COc1cc(OC)cc(C(=O)N[C@@H]2CN(C)C[C@H]2CN(C)C)c1	?	0	0	0
COc1ccccc1Cn1c(=O)c(C(=O)N2CCCCC2)nc2cccnc21	-	0	0	0
CN1CCC2(C1)CN(CC1CC1)c1ccc(C(=O)NC3CCCCC3)cc12 (stereo unspecified)	40µM	0	0	0
c1ccc(N2CCN(Cc3cc(CC4(NCc5ccncc5)COC4)no3)CC2)cc1	?	0	0	0
COCCCNC(=O)c1cc(C2CC2)nc2onc(C3CCNC3)c12 (stereo unspecified)	?	0	0	0
O[C@@H]1CC(CNC2CCC2)(COc2cnccn2)C[C@@H]1O (stereo partly specified)	?	0	0	0
COc1cc2c(cc1CN1CCN(c3ccc(C#N)cc3)C(=O)C1)CCC2	31.6µM	0	0	0
O=C1NCCCC[C@@H]1Nc1ccc(-c2nc(COc3ccccc3)no2)cn1	28µM	0	0	0
Cn1nc(-c2nncn2CC2CC2)c2c1CCN(C(=O)c1n[nH]c3ccccc13)C2	20µM	0	0	0
COc1ccc(NC(=O)Cn2ccn3nc4c(c3c2=O)CCCCC4)cc1Cl	28µM	0	0	0
COc1cccc(-c2ncc(CNC(=O)C3NCCc4[nH]cnc43)s2)c1 (stereo unspecified)	20µM	0	0	0
CCN(CC)c1ccc(C2C3=C(CC(C)(C)CC3=O)Nc3cc4c(cc32)OCO4)cc1 (stereo unspecified)	0	-	-	-
COc1ccccc1CC(=O)NCc1nnc2ccc(-c3ccc(C)c(C)c3)nn12	32µM	0	0	0
COc1ccc(C2C(=O)N(C3CCCCC3)CC(=O)N2CCC2=CCCCC2)cc1 (stereo unspecified)	?	22µM	0	?
COc1cccc(-c2ccnc3nc(Cc4ccc(F)cc4)nn23)c1	25µM	0	0	0
O=C1CCC(C(=O)N2CCN(c3ccncc3)CC(O)C2)=NN1 (stereo unspecified)	0	0	0	0
CC(C)(C)C1CCc2onc(C(=O)N3CCCCC3)c2C1 (stereo unspecified)	0	-	-	-
COCCNC(=O)c1cc(-c2ccc(OC)cc2)nc2c1c(C1CCCN1)nn2C (stereo unspecified)	79µM	0	0	0
CCC(CC)C(=O)NC[C@@H]1C=C(C)[C@H](Cc2nc3ccccc3n2C)C[C@H]1C(C)C	0	?	0	?
COC(=O)CNC(=O)c1cc(-c2ccccc2OC)c2nncn2n1	0	0	0	0
COc1cccc([S+](=O)([O-])N2CCC3(Cc4ccccc4NC3=O)C2)c1 (stereo unspecified)	0	0	0	0
SMILES	KDM5B inhibitor	SNCA expr inh	IP6K1 inh	HEK293 viab
CC(=O)N1CCCN(C(=O)c2c[nH]c3ncccc23)CC1	0	0	0	0
O=C(NCc1csc(-c2cnccn2)n1)C1NCCc2[nH]cnc21 (stereo unspecified)	25µM	0	0	0
CC(NC(=O)C(C)(C)C)C(=O)N1CCN(c2ccccn2)CC1 (stereo unspecified)	28µM	0	0	0
Cc1noc(C)c1-c1cc2c(cc(-c3ccccc3)n2C)c(Nc2ccncn2)n1	35µM	0	0	?
COc1ccc(C(=O)Nc2ccc(-c3noc([C@@H]4CCCN4Cc4ccc(Cl)cc4)n3)cn2)cc1	31.6µM	0	0	0
Cc1noc2c(-c3cccnc3NCCCn3ccnc3)cc(-c3ccccc3)nc12	35µM	?	0	0
C=CCNc1ccccc1C(=O)NC(C(=O)O)c1c(C)n[nH]c1C (stereo unspecified)	28µM	0	0	0
CCc1cnc(N2CCC(Oc3cnc4c(ccn4CCN[S+](C)(=O)[O-])c3)CC2)nc1	28µM	0	0	0
COC(=O)CNC(=O)c1cc(Br)cn2ccnc12	32µM	0	0	0
